Test results as given in PubChem BioAssay (NCI).
“And” between values parts separate entries of the source, which are not always exact repeats. Equal entries are not always repeated. This is part of a sample that, as a whole, favours compounds with a hit. Of some 83,000 tested, about 20% had one in any assay.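 Values shown are percent growth following 48 h exposure of cells in 96-well plates to a single concentration of compound; below 10 was considered active.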 The source made the active and inactive calls.

Test system: MDA-MB-468 breast
Test: NCI-60 one-dose screen, 48 h (100 = growth as untreated, 0 = no growth, -100 = all killed)
Details: 10 µM unless noted

SMILES	growth
COc1cc(OC)c(/C=C/S(=O)(=O)Cc2ccc(OC)c(N)n2)c(OC)c1	13.5% (inactive)
COc1ccc(C2CC(c3ccc(Nc4ccnc5cc(Cl)ccc45)cc3)=NN2c2ccccc2)cc1 (stereo unspecified)	101% (inactive)
CC(C)(C)c1cc(/C=N/NC(=O)c2ccccc2NC(=O)c2cccs2)c(O)c(C(C)(C)C)c1	25.3% (inactive)
C=C[C@]1(C)C=C2CC[C@@H]3C(C)(C)C(=O)CC[C@@]3(C)[C@@H]2CC1	110% (inactive)
COc1cc2c(c(OC)c1OC)C(=O)CC(c1cccc(C(=O)Nc3ccc(Br)cc3)c1)O2 (stereo unspecified)	30.5% (inactive)
COc1ccc(C(=O)N2N=C(c3ccc(Br)cc3)CC2c2cn(-c3ccccc3)nc2-c2ccccc2)cc1 (stereo unspecified)	69% (inactive)
O=C1Nc2ccc(Cl)cc2/C1=C/c1ccc[nH]1	-19.6% (active)
O=C1Nc2ccccc2[C@]12CC(c1ccccc1)=NN2	56.5% (inactive)
C=C1C(=O)O[C@H]2[C@H]1CC/C(COC(=O)NCc1[nH]nc3ccccc13)=C\CC[C@@]1(C)O[C@@H]21	20.4% (inactive)
CC(=O)N[C@H](C(=O)N[C@@H](CCCNC(=N)N)C(=O)N[C@@H](CCCCN)C(=O)N[C@@H](CCCNC(=N)N)C(=O)N[C@]1(C)CCC/C=C\CCC[C@@](C)(C(=O)N[C@@H](CC(C)C)C(=O)N[C@@H](CC(C)C)C(=O)N[C@@H](CCC(N)=O)C(=O)N[C@@H](CCC(=O)O)C(=O)N[C@@H](CCCNC(=N)N)C(=O)N[C@@H](CCC(=O)O)C(=O)N[C@@H](CC(C)C)C(=O)N[C@H](C(=O)N[C@@H](CCC(=O)O)C(N)=O)C(C)C)NC(=O)[C@H](CCCNC(=N)N)NC(=O)[C@H](CC(C)C)NC1=O)C(C)C	109% (inactive)
Nc1ncc(-c2ccc3ncnc(N4CCc5cc(F)c(Cl)cc54)c3c2)cn1	15.8% (inactive) and -64% (active)
O=C(OC[C@H]1O[C@H](OC(=O)c2cc(O)c(O)c(OC(=O)c3cc(O)c(O)c(O)c3)c2)[C@H](OC(=O)c2cc(O)c(O)c(OC(=O)c3cc(O)c(O)c(O)c3)c2)[C@@H](OC(=O)c2cc(O)c(O)c(OC(=O)c3cc(O)c(O)c(O)c3)c2)[C@@H]1OC(=O)c1cc(O)c(O)c(OC(=O)c2cc(O)c(O)c(O)c2)c1)c1cc(O)c(O)c(OC(=O)c2cc(O)c(O)c(O)c2)c1	54.1% (inactive)
COc1ccc(/C=C/C(=O)c2cc3c(N)c(C(=O)Nc4cccc(Cl)c4C)sc3nc2C)cc1	17.1% (inactive)
Cc1ccc2c(C(C[N+](=O)[O-])c3ccccc3F)c(-c3ccccc3)[nH]c2c1 (stereo unspecified)	10.5% (inactive)
CCOC(=O)C1C(=O)C=C(c2cnccn2)CC1c1ccc(OC)c(OC)c1 (stereo unspecified)	108% (inactive)
COc1cnc2c(c1)C(=O)c1c-2n(CCCNC2=NCCS2)c(=O)c2cc(F)ccc12	-17.6% (active)
COc1ccc2c(c1)c(-c1nnc(N)nc1-c1c[nH]c3ccc(F)cc13)cn2C	2.84% (active)
CCCCCn1sc(=O)n(Cc2ccc(CNC(=O)C(C)c3ccc(CC(C)C)cc3)cc2)c1=O (stereo unspecified)	106% (inactive) and -81% (active)
c1ccc2c(NCCCn3ccnc3)c3oc4ccccc4c3nc2c1	-8.65% (active)
COc1ccc(C2CC(c3ccc(N(C)C)cc3)=NN2c2ccc(S(N)(=O)=O)cc2)cc1 (stereo unspecified)	57.6% (inactive)
O=C(NCCNc1nccc(-c2c(-c3cccc(O)c3)nc3sccn23)n1)c1ccc(N2CCOCC2)c(C(F)(F)F)c1	50.2% (inactive)
Nc1ncnc2c1ncn2C1OC(COC(c2ccccc2)(c2ccccc2)c2ccccc2)C(O)C1O (stereo unspecified)	89% (inactive)
COc1ccc2nc(-n3nc(C)cc3C)c(-n3nc(C)cc3C)nc2c1	103% (inactive)
COc1ccc(C(=O)/C=C/c2cn(-c3ccccc3)nc2-c2cccc(Nc3ccnc4cc(Cl)ccc34)c2)cc1	75.7% (inactive)

SMILES	growth
COc1ccc(C(=O)Cn2c(C(=O)c3ccc(OC)cc3)nc3ccccc32)cc1	17% (inactive)
COc1ccc(C2=Nc3c(C)nn(-c4ccccc4)c3NC(c3ccc(Oc4ccnc5cc(Cl)ccc45)c(OC)c3)C2)cc1 (stereo unspecified)	80.3% (inactive)
C/C(=N\NC(=O)/C=C/CC(=O)O)c1nnn(-c2ccc([N+](=O)[O-])cc2)c1C	99.8% (inactive)
CC1=C(/C=C/C(C)=C/C=C(C(=O)O)\C(C)=C\C(=O)O)C(C)(C)CCC1	109% (inactive)
CO/C=C/C(=O)c1cc2cnc3c(=N)cc(NC(=O)C(C)C)c([nH]1)c23	-54.9% (active)
CC(C)=CCC[C@](C)(O)[C@H]1CC[C@]2(C)[C@@H]1CC[C@@H]1[C@@]3(C)C/C(=C/c4ccc(Br)cc4)C(=O)C(C)(C)[C@@H]3CC[C@]12C	83.7% (inactive)
COc1ccc(CCN2C(=O)CCSC2=S)cc1OC	19.8% (inactive)
CC(=Nc1ccccc1)C1=C(O)C(Cc2ccccc2)NC1=O (stereo unspecified)	15.4% (inactive)
NCCOc1ncccc1/C=C1\c2ccccc2-c2ccc(F)cc21	-24.1% (active)
COCCn1cc(-c2nc(-c3cc4cccnc4n3C)cs2)c2ccccc21	-16.1% (active)
CC(C)OCCCNCC(=O)Nc1ccc(S(=O)(=O)c2ccc(NC(=O)CNCCCOC(C)C)cc2)cc1	92.7% (inactive)
N#Cc1c(-c2ccc(Cl)cc2)nc(NN=Cc2ccco2)nc1N1CCOCC1	30.9% (inactive)
Cn1cc(-c2csc(-c3c[nH]c4ccc(F)cc34)n2)c2cccnc21	-22.7% (active)
CN(C)CCOc1nc2ccccc2c2c1-c1ccc(Cl)cc1C2=O	-51.1% (active)
COc1ccc(/C=C/c2nc(NCCCN(C)C)c3ccccc3n2)cc1	-43.8% (active)
Nc1nc(=S)c2ncn(C3OC(CO)C(O)C3O)c2[nH]1 (stereo unspecified)	114% (inactive) and -12.1% (active)
CCCOC(=O)N[C@H]1CCc2c(Cl)c(OC)c(OC)c(OC)c2-c2ccc(SC)c(=O)cc21	-18.6% (active)
Cc1nc(/N=C(\N)NC(=O)Nc2cccc(Cl)c2)sc1C	55.2% (inactive)
Cc1ccc(/C=C2/C(=O)N(C)c3ccc(S(=O)(=O)Nc4ccc(C(C)(C)C)cc4)cc32)s1	63.1% (inactive)
C=CCn1c(SCC(=O)Nc2cccc(C(=O)/C=C/c3ccc(Cl)cc3)c2)nc2ccccc2c1=O	107% (inactive)
Cc1nn(-c2ccccc2)c(-n2ccnc2)c1/C=N/Nc1nc(-c2ccc(F)cc2)cs1	27.3% (inactive)
Fc1ccc(C2CC(c3cccc(Nc4ccncc4)c3)=NN2c2cc(Cl)cc(Cl)c2)cc1 (stereo unspecified)	37.6% (inactive)
NC(=O)c1ccc[n+]([C@@H]2O[C@H](COP(=O)([O-])OP(=O)(O)OC[C@H]3O[C@@H](n4cnc5c(N)ncnc54)[C@H](O)[C@@H]3O)[C@@H](O)[C@H]2O)c1	122% (inactive)
Cc1nc(Nc2cccnc2)sc1C(=O)/C=C/c1ccc(F)cc1	26.7% (inactive)

SMILES	growth
CC(=O)Nc1cccc(NC(C)=O)n1	99.3% (inactive)
C=C(C)[C@@H]1CC[C@]2(COP(=O)(OCC)OCC)CC[C@]3(C)[C@H](CC[C@@H]4[C@@]5(C)CCCNC(C)(C)[C@@H]5CC[C@]43C)[C@@H]12	24.6% (inactive)
COc1cccc2c(=O)c3c(sc12)c(NCCCN)nc1ccccc13	-8% (active)
O=C(N/N=C(\CS(=O)(=O)c1ccccc1)c1cc2ccccc2oc1=O)c1ccccc1	117% (inactive)
COc1cccc(-c2nc3occn3c2-c2ccnc(NCCNS(=O)(=O)c3cccc4ccccc34)n2)c1	98.1% (inactive)
O=C1Nc2ccc(F)cc2/C1=N/c1nnc(Sc2ccccc2)s1	-0.912% (active)
COc1cc2c(cc1-c1c(C)noc1C)ncc1nc(C3CCOCC3)n([C@@H](C)COC(F)F)c12	47.5% (inactive)
CC1=NN2C(=NC3=C(CCC/C3=C\c3ccc(Cl)cc3)C2c2ccc(Cl)cc2)S1 (stereo unspecified)	95.6% (inactive)
CCN(CC)CCCC(C)Nc1ccnc(/C=C/c2ccc(Cl)cc2)c1 (stereo unspecified)	-84.5% (active)
Nc1c(C(=O)Nc2ccccc2)sc2nc3c(cc12)C(O)CCC3 (stereo unspecified)	51.6% (inactive)
CCOC(=O)C1=C(CSC(=S)N(C2CCCCC2)C2CCCCC2)N(C)C(=O)NC1c1ccccc1 (stereo unspecified)	47.3% (inactive)
O=Nc1ccc(O)c2ccccc12	11.7% (inactive)
O=C1[C@@H]2Cc3c([nH]c4ccccc34)[C@H](c3c(Cl)cccc3Cl)N2C(=O)CN1C1CCN(Cc2c(F)cccc2F)CC1	102% (inactive)
CCCCCCCCCCCCN1CCCC(C)C1 (stereo unspecified)	68.4% (inactive)
COc1cc(C)cc2oc3oc(=O)c(-c4nc5ccccc5s4)cc3c(=O)c12	104% (inactive)
CC1(C)CC[C@]2(CO)CC[C@]3(C)[C@](O)([C@H](O)C[C@@H]4[C@@]5(C)CCCNC(C)(C)[C@@H]5CC[C@]43C)[C@@H]2C1	81.3% (inactive)
COc1cc(/C=C/C(=O)c2ccc(Nc3nc(Nc4ccccc4)nc(Nc4ccc(Cl)cc4)n3)cc2)cc(OC)c1OC	76.3% (inactive)
CCCCn1cnc2c(=O)[nH]cnc21	104% (inactive)
CC[C@]12C=CCN3CC[C@@]4(c5ccc(OC)cc5N(C)[C@H]4[C@@](O)(C(=O)OC)[C@@H]1OC(=O)CCC[P+](c1ccccc1)(c1ccccc1)c1ccccc1)[C@@H]32	-75.6% (active)
NC(=O)Cc1nc(O)cc(=O)[nH]1	111% (inactive)
NCCNc1nc2ccccc2c2c(=O)c3cc(F)cc(Cl)c3sc12	-12.5% (active)
COc1cccc(-c2nnc(N)o2)c1	90.3% (inactive)
Cn1ncc2c(C(=O)c3ccc(F)cc3)nc(C(C)(C)C)nc21	93.5% (inactive)
